Test results from paper PMC4552634, “A New Set of Chemical Starting Points with Plasmodium falciparum Transmission-Blocking Potential for Antimalarial Drug Discovery” (PLoS ONE, 2015).
The campaign covered roughly 13,000 compounds. About 3,200 (25%) showed an effect of 50% or more. Some of the results follow.

system: P. falciparum stage V gametocytes; set-up: BacTiter-Glo ATP luminescence viability of purified stage V gametocytes in 384-well plates, per cent inhibition versus DMSO; settings: 48 h, 5 µM; inhibitor

SMILES | % Inhibition
CN1CCN(CCCCNc2c3ccccc3nc3ccccc23)CC1 [TCMDC-137479] | 105.4%
FC(F)(F)Oc1ccc(-c2cnc3ccc(NCc4ccncc4)nn23)cc1 [TCMDC-136681] | 34.75%
C[C@@H]1C[C@@H]([C@H](O)CC2CC(=O)NC(=O)C2)C(=O)[C@@H](C)C1 [TCMDC-125838] | 50.08%
O=C1Nc2cccc3c2C1(CCCCN1CCC(c2c[nH]c4cc(C(F)(F)F)ccc24)CC1)CCC3 (stereo not drawn) [TCMDC-140465] | 121.5%
COc1ccc2ncc(C#N)c(CCN3CCC(NCc4ccc5c(n4)NC(=O)CS5)CC3)c2n1 [TCMDC-135188] | -9.823%
Cc1ccc(Cn2ncc(N3CC(C)NC(C)C3)c(Cl)c2=O)cc1NC(=O)Nc1ccc(-c2ccccc2)cc1 (stereo not drawn) [TCMDC-141937] | 14.65%
CN(C)c1ccc(CN2CCC(NC(=O)c3ccc(-c4ccccc4Cl)s3)CC2)cc1 [TCMDC-134328] | -0.5721%
CC(NC(=O)c1ccc(O)c(-c2ccc(Cl)c(Cl)c2)c1)C(=O)NCCN1CCCC1 (stereo not drawn) [TCMDC-140827] | -9.232%
CC(=O)CC(=O)N1CCN(c2ccccc2)CC1 [TCMDC-125502] | -5.255%
C=CCn1c(=N)n(CC(O)c2ccc(Cl)c(Cl)c2)c2ccccc21 (stereo not drawn) [TCMDC-125726] | 57.07%
Cc1ccc(NC(=O)c2ccc3ncccc3c2)cc1OC1CCN(CCC(C)C)C1 (stereo not drawn) [TCMDC-133980] | 9.414%
Cn1nccc1C(=O)NCCNCc1cccc(-c2csc(-c3nc4ccccc4[nH]3)c2)c1 [TCMDC-133002] | -62.03%
COc1ccccc1C1CCN(C2CCC(NC(=O)/C=C/c3cc(F)cc(F)c3)CC2)CC1 (stereo not drawn) [TCMDC-133492] | -91.94%
O=C(Nc1ccc(-c2ccc(-c3nc4ccccc4[nH]3)s2)cc1)Nc1ccc(F)c(F)c1F [TCMDC-133236] | -3.503%
O=c1cc(NCCCNCc2cccc(Oc3ccccc3)c2)[nH]c2ccccc12 [TCMDC-139309] | 31.54%
CC(Cc1ccc(NC(=O)c2ccc(NCCc3ccccc3)cc2)cc1)NCCc1cccc(Cl)c1 (stereo not drawn) [TCMDC-139832] | 47.1%
Cc1cc(N)c2cc(NC(=O)/C=C/c3ccccc3Cl)ccc2n1 [TCMDC-139459] | 113.2%
CCCN(CC1CC1)c1nc(C)nc2c(-c3ccccc3)cc(C)cc12 [TCMDC-138123] | 91.17%
O=C(Cc1ccc[n+]([O-])c1)Nc1cccc(-c2cccc(-c3nc4cc(F)ccc4[nH]3)c2)c1 [TCMDC-136989] | -50%
Cc1nc2ccc3ccc(CN(C)c4ccc(C(=O)N[C@@H](CCC(=O)O)C(=O)O)cc4)cc3c2c(=O)[nH]1 [TCMDC-138089] | 24.11%
O=C(Cc1c[nH]cn1)Nc1ccc(-c2ccc(-c3nc4cc(C(F)(F)F)ccc4[nH]3)s2)cc1 [TCMDC-136944] | -5.397%
COc1ccc(-c2nnc(Sc3ccc(C#N)c([N+](=O)[O-])c3)n2CC(C)C)cc1 [TCMDC-135584] | 36.77%
CC(C)NCC(=O)Nc1cccc(C(=O)Nc2cccc(C(F)(F)F)c2)c1 [TCMDC-124878] | 70.58%

SMILES | % Inhibition
COc1ccc(CNc2nccc3ccc(-c4ccc(N)nc4)cc23)cc1 [TCMDC-133418] | 62.64%
COc1ccc(C(=O)Cn2nc(-c3ccc(Cl)cc3)ccc2=O)c(OC)c1 [TCMDC-135946] | -6.888%
O=C(Nc1ccc(-c2nc3ccccc3[nH]2)cc1)c1cccc(S(=O)(=O)N2CCCC2)c1 [TCMDC-125262] | -9.526%
Fc1ccc2[nH]c(-c3ccc(-c4ccc(CNCC5CCCO5)cc4)cc3)nc2c1.O=C(O)C(F)(F)F (stereo not drawn) [TCMDC-133097] | 36.17%
CC(C)NCc1cccc(-c2ccc(NC(=O)c3ccc(C#N)cc3)cc2)c1 [TCMDC-132669] | -2.892%
CC1(C)N=C(N)N=C(N)N1O [TCMDC-131576] | -2.875%
COc1cc(OC)cc(C(=O)Nc2cccc(-c3cn4ccc(C)cc4n3)c2)c1 [TCMDC-124622] | 4%
CN(C)CCOc1ccc(-n2c(-c3nonc3N)nc3cncc(-c4ccc(F)cc4)c32)cc1 [TCMDC-134178] | -7.095%
O=C(Nc1nccs1)c1sc2ccccc2c1O [TCMDC-124521] | -6.294%
COc1ccc(CCN(C)CCCN2CCC(NC(=O)c3cccc4c(=O)c5ccccc5sc34)CC2)cc1OC [TCMDC-131966] | 103.2%
CC(CCCCOCCc1ccccc1)NCC(O)c1cc(Cl)c(N)c(Cl)c1 (stereo not drawn) [TCMDC-132072] | 16.2%
COc1cc2nc(NCCCOC(C)C)n3nc(-c4ccccc4)nc3c2cc1OC [TCMDC-124450] | 5.714%
Cc1cc(N)ncc1-c1ccc(NC(=O)Nc2cc(C(F)(F)F)ccc2F)cc1 [TCMDC-133438] | 25.29%
O=C(NC1CC1)c1ccc(Nc2nccc(-c3c(-c4cccc(NC(=O)c5c(F)cccc5F)c4)nn4ccccc34)n2)cc1 [TCMDC-136002] | -35.37%
Cc1cc(NC(=O)NCCN2CCC(NC(=O)c3cccc(Br)c3)C2)c2ccccc2n1 (stereo not drawn) [TCMDC-136175] | 92.91%
O=C(NCCc1cccc(Cl)c1Cl)c1cnc(N2CCN(c3ccncc3)CC2)c(Cl)c1 [TCMDC-134597] | -18.32%
O=c1cc(NCCC(CNCc2ccoc2)NCc2cc(Br)cc(Br)c2)[nH]c2ccccc12 (stereo not drawn) [TCMDC-140343] | 58.98%
N=C(/N=C(/NCCCCCCN/C(=N\C(=N)Nc1ccc(Cl)cc1)N1CCOCC1)N1CCOCC1)Nc1ccc(Cl)cc1 [TCMDC-131813] | 108.7%
Cc1cc(C)c(C(=O)Nc2n[nH]c3nnc(-c4cccc(F)c4F)cc23)c(C)c1 [TCMDC-141220] | 6.955%
c1ccc(-c2ccc(-c3csc(Nc4ccncc4)n3)cc2)cc1 [TCMDC-139026] | 62.72%
OC(c1ccc2ccccc2c1)C1CN(CCc2ccccc2)CCC1(O)c1ccccc1 (stereo not drawn) [TCMDC-131995] | 4.082%
CNCCNCc1cccc(-c2ccc(-c3nc4cccc(C)c4[nH]3)s2)c1.O=C(O)C(F)(F)F [TCMDC-132835] | 98.35%
CC(=O)N1N=C(c2ccc(Cl)cc2)Sc2c1nc(C1CCCCC1)n2C(C)=O [TCMDC-125191] | 45.01%

SMILES | % Inhibition
Brc1ccc(Nc2nc(NCc3ccccc3)c3ccccc3n2)cc1 [TCMDC-124574] | 42.06%
COc1cccc(C(=O)NCCc2cccc(Cl)c2)c1Oc1ccccc1 [TCMDC-141237] | -16.09%
Cc1cc(C=C2SC(=Nc3ccccc3)N(C3CCCC3)C2=O)c(C)n1-c1ccc(Cl)cc1 [TCMDC-125698] | -5.321%
OC(CNC1CCCCC1)Cn1c2ccc(Br)cc2c2cc(Br)ccc21 (stereo not drawn) [TCMDC-124059] | 90.2%
COc1ccc(C(=O)CCC(=O)N(Cc2ccc(-c3ccc(CNCCc4ccc(S(C)(=O)=O)cc4)cn3)cc2)C(C)CN(C)C)cc1F (stereo not drawn) [TCMDC-141512] | 102.4%
O=C(NCCNc1ccnc2cc(Cl)ccc12)c1ccccc1F [TCMDC-125232] | -18.32%
CC(C)NCc1ccc(-c2cccc(-c3nc4ccc(F)cc4[nH]3)c2)cc1 [TCMDC-132737] | 4.072%
CC(=O)Nc1ccc(CN(Cc2ccc(OC(C)(C)C)cc2)Cc2ccc3c(c2)OCCO3)cc1 [TCMDC-136616] | -22.37%
CC(=O)Nc1ccc(C(=O)Nc2cccc(-c3ccc(-c4nc5ccccc5[nH]4)s3)c2)cn1 [TCMDC-136821] | 24.61%
O=[N+]([O-])c1ccc(Nc2nc(N/N=C/c3cc(Cl)cc(Cl)c3O)nc(Nc3ccccc3)n2)cc1 [TCMDC-123854] | 16.66%
CN1CCC(NCc2cccc(-c3nn(C)c4nc(NC5CCCC5)ncc34)c2)CC1 [TCMDC-134840] | 110.3%
COc1ccc(C23Oc4cc(OC)cc(OC)c4C2(O)C2(CC3c3ccccc3)SCCCS2)cc1 (stereo not drawn) [TCMDC-132098] | 11.15%
NS(=O)(=O)NCCCN1CCN(c2ccccc2)CC1 [TCMDC-141997] | 27.05%
CC(=O)Oc1cc(C)ccc1C1CCN(CCCCNC(=O)c2ccc(NC(=O)c3ccc(Cl)cc3)cc2)CC1 [TCMDC-138630] | -17.17%
Cc1cccc(OC(C)C(=O)Nc2cc(C(F)(F)F)ccc2N2CCOCC2)c1 (stereo not drawn) [TCMDC-125116] | -67.15%
Cc1ccc2nc3ccccc3c(NCCN3CCN(C)CC3)c2c1 [TCMDC-138018] | 95.43%
COc1ccc2nc(-c3ccc(C(=O)NCCCN4CCN(c5cc(Cl)ccc5OC)CC4)cc3OC)[nH]c2c1 [TCMDC-140025] | -24.14%
Cc1cc(N(C)C)nc(Nc2ccc(NC(=O)C3CCCCC3)cc2)n1 [TCMDC-124978] | 11.42%
COCCn1c(-c2cccc(Cl)c2)nn(-c2ccc([N+](=O)[O-])cc2Cl)c1=S [TCMDC-135130] | 91.77%
CN1CC=C(c2c[nH]c3ccc(OC(=O)c4ccccc4)cc23)C1 [TCMDC-139100] | -51.1%
Cc1ccc(CNC(=O)c2cnc(N3CCN(c4ccncc4)CC3)c(Cl)c2)cc1 [TCMDC-134626] | 3.173%
O=C(N[C@H]1CCN(Cc2ccc(OCCN3CCNCC3)c(Cl)c2)C1)c1ccc(Cl)c(Cl)c1 [TCMDC-140274] | 104.1%
O=C(Nc1ccc(-c2ccccc2)cc1)Nc1cccc(OCCN2CCCC2)c1 [TCMDC-139541] | -48.88%
